This note sets out measurements from PubChem BioAssay (NCI).

About 83,000 compounds went through this panel and 20% of them were active in at least one assay; those are over-represented in the sample as a whole.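 Testing used 96-well plates and a 48-hour single-concentration exposure. Example: -40 means 40% of the starting cells died.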 Values without a mark were called inactive. Active and inactive are the calls of the source. Rule for the calls: active = growth percent below 10; inactive = the rest. Where a SMILES comes first, the peptide text is derived from it. The star is where a group is joined. Trt = c1ccc(C(c2ccccc2)(c2ccccc2)*)cc1; Cbz = O=C(OCc1ccccc1)*

Common to all, as to experiment: NCI-60 one-dose screen, 48 h (100 = growth as untreated, 0 = no growth, -100 = all killed)
The test system of experiment [1] is T-47D breast.
The subject of experiment [2] is BT-549 breast.
Experiment [3] concerns MDA-MB-435 melanoma.
Experiment [4] concerns SW-620 colon.
The subject of experiment [5] is MCF7 breast.
Experiment [6] relates to HCT-116 colon.
For experiment [7], the system named is HCC-2998 colon.
Experiment [8] concerns KM12 colon.

In the case of `COC(=O)C(CSC(c1ccccc1)(c1ccccc1)c1ccccc1)NC(=O)C(CC(N)=O)NC(=O)OCc1ccccc1` (stereo not drawn) (Cbz-Asn-Cys(Trt)-OMe; configuration not given here), the growth was -0.975% (active) in experiment [1] (10 µM unless noted); 50.6% in experiment [2] (10 µM unless noted); -37.3% (active) in experiment [3] (10 µM unless noted); 62.6% in experiment [4] (10 µM unless noted); 32.3% in experiment [5] (10 µM); 12.7% in experiment [6] (10 µM unless noted). Moreover, the growth in experiment [7] (10 µM unless noted) was -18.7% (active); in experiment [8] (10 µM unless noted), 33%.

With `CN(C)C(=O)c1ccc(SC(=S)NCc2ccccc2)cc1`, the growth was 90% in experiment [1] (10 µM); 13.4% in experiment [1] (100 µM); 114% in experiment [2] (10 µM); -79.3% (active) in experiment [2] (100 µM); 97.4% in experiment [3] (10 µM); 4.45% (active) in experiment [3] (100 µM). The growth is 98.9% in experiment [4] (10 µM); -35.8% (active) in experiment [4] (100 µM); 100% in experiment [6] (10 µM); -26.2% (active) in experiment [6] (100 µM); 104% in experiment [7] (10 µM); -78.3% (active) in experiment [7] (100 µM). For the same compound, the growth in experiment [8] (10 µM) is 102%; in experiment [8] (100 µM) it was 25.5%.

For the compound `CN(C)C(=O)SC1=C(c2c(Cl)cccc2Cl)C(=O)c2ccccc21`, the growth in experiment [1] (10 µM unless noted) was -71.9% (active); in experiment [2] (10 µM unless noted), 87.2%; in experiment [3] (10 µM unless noted) it was -13% (active); in experiment [4] (10 µM unless noted), -83.9% (active); in experiment [5] (10 µM) it was -43.6% (active); in experiment [6] (10 µM unless noted) it was -64.6% (active). The values for the growth in experiment [7] (10 µM unless noted) and in experiment [8] (10 µM unless noted) were 114% and 99.4%, respectively.

With `NC(=S)N/N=C/c1ccc(Cl)s1`, the growth was 89.8% in experiment [1] (10 µM unless noted); 112% in experiment [2] (10 µM unless noted); 104% in experiment [3] (10 µM unless noted); 105% in experiment [4] (10 µM unless noted); 104% in experiment [5] (10 µM); 93.4% in experiment [6] (10 µM unless noted). In addition, the values for the growth in experiment [7] (10 µM unless noted) and in experiment [8] (10 µM unless noted) were 111% and 101%, respectively.

On to `Cc1ccnc(NC(c2ccccc2)c2ccc3cccnc3c2O)c1` (stereo unspecified), for which the growth in experiment [1] (10 µM unless noted) is 54.7%; in experiment [2] (10 µM unless noted) it was 57.1%; in experiment [3] (10 µM unless noted), 30.5%; in experiment [4] (10 µM unless noted), 48.9%; in experiment [5] (10 µM) it was 22.4%; in experiment [6] (10 µM unless noted), 31.8%. Further, the values for the growth in experiment [7] (10 µM unless noted) and in experiment [8] (10 µM unless noted) were 27.3% and 32.8%, respectively.

With `Oc1c(Br)cc(Cl)cc1C(c1cc(Cl)cc(Br)c1O)C(Cl)(Cl)Cl`, the growth in experiment [1] (10 µM unless noted) is 28.9%; in experiment [2] (10 µM unless noted), 28%; in experiment [3] (10 µM unless noted), 39%; in experiment [4] (10 µM unless noted), 17.8%; in experiment [5] (10 µM), 11.1%; in experiment [6] (10 µM unless noted), 4.13% (active). Further, the growth in experiment [7] (10 µM unless noted) is 16.9%; in experiment [8] (10 µM unless noted), 13%.

`O=C(/C=C\c1cc(Br)ccc1O)/C=C/c1cc(Br)ccc1O`: the growth in experiment [1] (10 µM unless noted) was 6.69% (active); in experiment [2] (10 µM unless noted), -12.3% (active); in experiment [3] (10 µM unless noted), -47.9% (active); in experiment [4] (10 µM unless noted) it was -43.4% (active); in experiment [5] (10 µM) it was 6.18% (active); in experiment [6] (10 µM unless noted), -97.8% (active). The growth was -74.4% (active) in experiment [7] (10 µM unless noted) and -71.5% (active) in experiment [8] (10 µM unless noted).

For the compound `O=C(Nc1c(Cl)cccc1Cl)Oc1cccc2cccnc12`, the growth was 30.2% in experiment [1] (10 µM); 7.28% (active) in experiment [1] (100 µM); 78.5% in experiment [2] (10 µM); 23.5% in experiment [2] (100 µM); 53.6% in experiment [3] (10 µM); 23.8% in experiment [3] (100 µM). The growth in experiment [4] (10 µM) is 26.8%; in experiment [4] (100 µM), 23.5%; in experiment [6] (10 µM) it was 14.3%; in experiment [6] (100 µM), 8.1% (active); in experiment [7] (10 µM), 93.4%; in experiment [7] (100 µM), 42.2%. Besides, the growth in experiment [8] (10 µM) is 47%; in experiment [8] (100 µM), 5.56% (active).

As to `COc1ccc(-c2cscc2N)cc1`, the growth is 60% in experiment [1] (10 µM); 17.3% in experiment [1] (100 µM); 69.5% in experiment [2] (10 µM); -32.7% (active) in experiment [2] (100 µM); 79.1% in experiment [3] (10 µM); 30.4% in experiment [3] (100 µM). For the same compound, the growth was 88.5% in experiment [4] (10 µM); 48.4% in experiment [4] (100 µM); 47.3% in experiment [5] (10 µM); 19.9% in experiment [5] (100 µM); 73.3% in experiment [6] (10 µM); 26.4% in experiment [6] (100 µM). In addition, the growth was 80.1% in experiment [7] (10 µM), 39.6% in experiment [7] (100 µM), 69.6% in experiment [8] (10 µM) and 21.1% in experiment [8] (100 µM).

Regarding `Nc1ccc(SSc2ccc(N)cc2)cc1`, the growth is 88.7% in experiment [1] (10 µM unless noted); 66.6% in experiment [2] (10 µM unless noted); 93.4% in experiment [3] (10 µM unless noted); 95.1% in experiment [4] (10 µM unless noted); 96.5% in experiment [5] (10 µM); 95.1% in experiment [6] (10 µM unless noted). Besides, the growth in experiment [7] (10 µM unless noted) was 94.8%; in experiment [8] (10 µM unless noted), 86.1%.

Regarding `Cc1c2ccccc2c(C)c2c1ccc1ccccc12`, the growth was 65.3% in experiment [1] (10 µM unless noted); 98.8% in experiment [2] (10 µM unless noted); 92% in experiment [3] (10 µM unless noted); 99.9% in experiment [4] (10 µM unless noted); 32.2% in experiment [5] (10 µM); 81.3% in experiment [6] (10 µM unless noted). Moreover, the growth is 104% in experiment [7] (10 µM unless noted) and 89.3% in experiment [8] (10 µM unless noted).

Regarding `Cc1ccc2c(ccc3c[n+]4c5ccccc5ccc4n32)c1`, the growth in experiment [1] (10 µM unless noted) is -24.7% (active); in experiment [2] (10 µM unless noted), -2.45% (active); in experiment [3] (10 µM unless noted), -27.5% (active); in experiment [4] (10 µM unless noted) it was 7.65% (active); in experiment [5] (10 µM), 0.326% (active); in experiment [6] (10 µM unless noted), 7.17% (active). For the same compound, the growth was -34.9% (active) in experiment [7] (10 µM unless noted) and -8.63% (active) in experiment [8] (10 µM unless noted).
